Screening results deposited in PubChem BioAssay by Johns Hopkins Ion Channel Center.
KCNQ2 enhance – potentiators of rat KCNQ2 potassium channel | CHO-K1 KCNQ2, FluxOR thallium flux fluorescence; hits give high values | AID 2239 | hit rate 0.54% among 310,000 | B-score at 10 µM | O88943;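 active = fluorescence ratio B-score at least 3 SD of library B-scores, with initial fluorescence B-score within 3 of them, cut at about 5.3 in these data; same plate scores as AID 2156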;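 also: B-score of peak minus minimum over baseline fluorescence ratio after K+ and Tl+ stimulus; positive B-score means potentiation of KCNQ2 with more thallium influx and brighter signal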
KCNQ2 block – inhibitors of rat KCNQ2 potassium channel; O88943; CHO-K1 KCNQ2, FluxOR thallium flux, 20 min; hits give low values; B-score at 10 µM; hit rate 1.1% among 310,000;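 active = fluorescence ratio B-score at most minus 3 library SDs, with starting brightness B-score within 2 library SDs, cut at about -5.5 in these data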
Kir21 conf inh – confirmation of mouse Kir2.1 potassium channel inhibitors; shares compounds with KCNQ2 enhance; Kir2.1-expressing cells, FluxOR thallium flux fluorescence; hits give low values; Tl flux remaining, % of negative control (hits give low values), % at 10 µM; hit rate 41% among 2,300; AID 2032;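 active = Primary-screen hit whose thallium flux fell at least 3 control SD below untreated wells in both duplicates, with normal baseline fluorescence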;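 also: 0% = blank wells without stimulus and 100% = stimulated no-compound controls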
Target sequence (P35561 whole entry, looked up): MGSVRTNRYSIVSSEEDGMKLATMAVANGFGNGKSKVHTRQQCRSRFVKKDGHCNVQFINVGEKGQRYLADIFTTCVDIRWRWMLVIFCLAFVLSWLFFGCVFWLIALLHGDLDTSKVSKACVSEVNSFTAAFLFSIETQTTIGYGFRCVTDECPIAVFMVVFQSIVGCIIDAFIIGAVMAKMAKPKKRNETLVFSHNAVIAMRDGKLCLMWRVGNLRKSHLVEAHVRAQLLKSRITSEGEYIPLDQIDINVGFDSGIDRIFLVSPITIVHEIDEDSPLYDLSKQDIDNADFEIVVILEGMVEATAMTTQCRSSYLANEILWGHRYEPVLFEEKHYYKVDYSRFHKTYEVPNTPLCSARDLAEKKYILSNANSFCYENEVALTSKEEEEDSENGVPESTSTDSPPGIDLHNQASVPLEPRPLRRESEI
HEK293 Tl flux – parental HEK293 activity in Kir2.1 inhibitor counter-screen; FluxOR signal as % of negative control (100 = no effect), % at 10 µM; shares compounds with KCNQ2 enhance; hit rate 19% among 2,300; AID 2105; parental HEK293 cells, FluxOR thallium flux fluorescence; 0% = unstimulated blank wells;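 active = dye signal at least 3 control SD above or below untreated wells in both duplicates, raw fluorescence within 3, either direction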;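 also: percent is based on the flux ratio of peak minus minimum fluorescence over baseline F0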
CHO-K1 Tl ctr – parental CHO-K1 activity in KCNQ2 potentiator counter-screen. hit rate 43% among 1,200. shares compounds with KCNQ2 enhance. parental CHO-K1 cells, FluxOR thallium flux fluorescence; zero = vehicle mean+3SD, 100% = vehicle-minus-blank window. AID 2282. activity increase over 3SD of controls, % at 10 µM;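 active = signal rise of at least 3 SD above the untreated control mean, in both duplicate wells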;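 also: counter screen of KCNQ2 potentiator hits so any rise reflects channel-independent effects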
KCNQ1 pot spec – selectivity of KCNQ2 potentiators: effect on human KCNQ1 | shares compounds with KCNQ2 enhance | CHO KCNQ1 stable, FluxOR thallium flux fluorescence; beyond 3SD, as % of vehicle-control signal | activation over 3SD threshold, % at 10 µM | hit rate 28% among 1,200;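 active = fluorescence ratio rise of at least 3 SD of vehicle wells above their mean, in both replicate wells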;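 also: 0% = vehicle mean plus 3 SD and 100% = vehicle minus unstimulated blank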
KCNQ2 pot confirm – confirmation of rat KCNQ2 potassium channel potentiators. shares compounds with KCNQ2 enhance. CHO-KCNQ2 cells, FluxOR thallium flux fluorescence. potentiation, less the hit threshold, % at 10 µM. hit rate 68% among 1,200;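 active = fluorescence ratio rising 3 SD or more over the vehicle control mean in both replicates, plus primary screen hit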;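 also: peak minus minimum thallium fluorescence divided by baseline after K/Tl stimulus; 0% = vehicle mean plus 3 SD and 100% = vehicle minus unstimulated blank difference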
Kir21 spec – selectivity of KCNQ2 potentiators: effect on mouse Kir2.1; activity over 3SD threshold, % at 10 µM; hit rate 2% among 1,200; HEK293 Kir2.1, FluxOR thallium flux fluorescence; shares compounds with KCNQ2 enhance;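 active = fluorescence ratio rise of at least 3 SD above the vehicle-control mean, seen in both replicates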;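 also: 0% = vehicle mean plus 3 SD and 100% = vehicle minus no-stimulus blank window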
KCNQ2 W236L pot – potentiates the retigabine-insensitive rat KCNQ2 W236L mutant channel. current increase over 3SD of negative controls (%), hits give high values, % at 25 µM. hit rate 10% among 940. AID 2558. shares compounds with KCNQ2 enhance. CHO KCNQ2-W236L, automated patch clamp current;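 active = current increase at least 3 SD of the untreated controls above them in both duplicate recordings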
* marks the source's active call; other numbers are inactive results; i = inactive; nt = not tested or not shown. Compounds with a hit are over-represented: about 1.6% of the library has one in this group of screens.

SMILES	KCNQ2 enhance	KCNQ2 block	Kir21 conf inh	HEK293 Tl flux	others
Cc1cc(=O)[nH]c(SCC(=O)Nc2ccc(F)c([N+](=O)[O-])c2)n1	0.06	i	nt	nt
CN(Cc1ccccc1)C(=O)COC(=O)c1ccccc1NS(=O)(=O)c1cccc(N)c1	nt	i	nt	nt
CCc1cc(-c2n[nH]c(=S)n2C(C)c2ccccc2)cs1 (configuration not stated)	1.9	i	50%*	i
CCOC(=O)C(NC(=O)c1ccccc1)=C1C=C(C)OC(C)=C1	6.8*	i	i	i	CHO-K1 Tl ctr=1.7*;KCNQ1 pot spec=-7;KCNQ2 pot confirm=8.7*;Kir21 spec=-32;KCNQ2 W236L pot=i
CCOC(=O)c1csc(N/N=C2\CCCc3ccccc32)n1	5.5*	i	i	i	CHO-K1 Tl ctr=22*;KCNQ1 pot spec=-13;KCNQ2 pot confirm=-10;Kir21 spec=-43;KCNQ2 W236L pot=i
N#CC(c1ccc(Cl)cc1)c1ccc2c(C(F)(F)F)cc(C(F)(F)F)nc2n1 (configuration not stated)	18*	i	i	i	CHO-K1 Tl ctr=-22;KCNQ1 pot spec=47*;KCNQ2 pot confirm=21*;Kir21 spec=-36;KCNQ2 W236L pot=i
COCCN(Cc1nc(-c2ccc(-c3ccccc3)cc2)oc1C)C(C)C	nt	i	nt	nt
CCOc1ccc(Oc2ccccc2NC(=O)CN2C(=O)NC3(CCCC3)C2=O)cc1	5.9*	i	i	i	CHO-K1 Tl ctr=-7;KCNQ1 pot spec=-18;KCNQ2 pot confirm=26*;Kir21 spec=-39;KCNQ2 W236L pot=i
CCn1c(COc2ccccc2C)nnc1SCc1nc2ccccc2c(=O)[nH]1	1.9	i	nt	nt
COc1ccc(-c2csc3ncnc(N4CCN(c5cccc(OC)c5)CC4)c23)cc1	nt	i	nt	nt
COc1cccc2sc(Nc3nnc(-c4cccs4)o3)nc12	10*	i	i	350%*	CHO-K1 Tl ctr=80*;KCNQ1 pot spec=-22;KCNQ2 pot confirm=50*;Kir21 spec=-19;KCNQ2 W236L pot=i
CCn1c(=S)[nH]c2c(c1=O)C(C)(C)Cc1ccccc1-2	12*	i	i	288%*	CHO-K1 Tl ctr=4.3*;KCNQ1 pot spec=-15;KCNQ2 pot confirm=28*;Kir21 spec=-23;KCNQ2 W236L pot=i
N#Cc1nc(Cc2ccccc2)oc1N1CCC(Cc2ccccc2)CC1	nt	i	nt	nt
CCOc1ccc(NC(=O)CN(C)C(=O)c2cc(S(=O)(=O)N(C)C)ccc2N2CCCC2)cc1OCC	nt	i	nt	nt
CCN(CC)S(=O)(=O)c1cccc(C(=O)OCC(=O)Nc2ccccc2OC(F)F)c1	0.51	i	nt	nt
Cc1cccc(NC(=O)C2Cc3ccccc3CN2C(=O)OCc2ccccc2)c1C (configuration not stated)	nt	i	nt	nt
O=C(c1cc([N+](=O)[O-])ccc1Cl)N1CCN(Cc2ccccc2)CC1	nt	i	nt	nt
O=C(CNC(=O)c1ccc(Cl)cc1)NCCCn1ccnc1	nt	i	nt	nt
NC(CO)(CO)COCc1ccccc1	nt	i	nt	nt
CCCSC(=S)c1c(C)[nH]n(-c2ccccc2)c1=O	9.8*	i	i	424%*	CHO-K1 Tl ctr=22*;KCNQ1 pot spec=-14;KCNQ2 pot confirm=54*;Kir21 spec=3.8*;KCNQ2 W236L pot=i
COCCCNC(=O)c1cn(CC(C)C)c(=O)c2c1c1ccccc1n2C	0.05	i	nt	nt
O=C(Nc1ccccc1N1CCOCC1)c1cc2ccccc2o1	nt	i	nt	nt
CCOc1ccc2nc(N(Cc3ccccc3)C(=O)CCNC(C)=O)sc2c1	nt	i	nt	nt
CCC(C)(C)NC(=O)CN(C(=O)CCC(=O)Nc1nccs1)c1cccc(C)c1C	nt	i	nt	nt
O=C(CSc1nnc(NC(=O)c2ccccc2F)s1)NCC1CCCO1 (configuration not stated)	nt	i	nt	nt
SMILES	KCNQ2 enhance	KCNQ2 block	Kir21 conf inh	HEK293 Tl flux	others
CCCOc1cccc(-c2cc(-c3n[nH]c(=S)n3CC)c3ccccc3n2)c1	26*	i	i	i	CHO-K1 Tl ctr=115*;KCNQ1 pot spec=-20;KCNQ2 pot confirm=-20;Kir21 spec=-35
CCN(Cc1ccc(C#CCCO)cc1)CC1CCCN(CCc2cccc(F)c2)C1 (configuration not stated)	nt	i	53%*	i
Cc1cc(C)c2nc(N(CCCN(C)C)C(=O)c3ccc4c(c3)OCCO4)sc2c1	-5.8	-5.8*	50%*	i
CC(=O)Nc1ccc(C(=O)NCC(=O)OCc2ccccc2F)cc1	2.2	i	nt	nt
CSCC[C@H](NC(=O)CC(C)(C)C)c1nc2ccccc2[nH]1	nt	i	nt	nt
Cc1ccc(N(C)C(=O)n2cnc3ccccc32)cc1	1.7	i	nt	nt
CCOC(=O)c1c(S(=O)(=O)NCC(C)c2ccccc2)c(C)n(C)c1C (configuration not stated)	nt	i	nt	nt
CCc1cc2c(=O)n(CCC(C)C)c(=S)[nH]c2s1	17*	i	i	371%*	CHO-K1 Tl ctr=14*;KCNQ1 pot spec=-5;KCNQ2 pot confirm=57*;Kir21 spec=-5;KCNQ2 W236L pot=i
CCCCCOc1ccc(CSC(=N)N)cc1[N+](=O)[O-]	nt	i	29%*	i
CCCCSc1cc(=O)[nH]c(N)n1	1.3	i	nt	nt
CN(Cc1ccccc1)S(=O)(=O)c1ccc(Cl)nc1	nt	i	nt	nt
CCN(C(=O)Cc1c(C(=O)O)n(CC)c2ccccc12)c1cccc(C(F)(F)F)c1	nt	i	nt	nt
CON/C=N/C(=S)Nc1ncc(C(F)(F)F)cc1Cl	12*	i	i	218%*	CHO-K1 Tl ctr=-22;KCNQ1 pot spec=32*;KCNQ2 pot confirm=18*;Kir21 spec=-21;KCNQ2 W236L pot=i
O=C(O)c1ccc(Cl)c(S(=O)(=O)Nc2ccccc2C(=O)Nc2ccc(Cl)cc2)c1	nt	i	nt	nt
Cc1ccc(C(=O)Nc2nc3ccccc3c(=O)s2)cc1	6.1*	i	i	254%*	CHO-K1 Tl ctr=-14;KCNQ1 pot spec=-15;KCNQ2 pot confirm=-2;Kir21 spec=-17
COc1ccc(CC(=O)Nc2ccccc2Oc2ccccc2)cc1	10*	i	i	i	CHO-K1 Tl ctr=-29;KCNQ1 pot spec=-6;KCNQ2 pot confirm=17*;Kir21 spec=-57;KCNQ2 W236L pot=i
Cc1cc2sc3nc(=O)n(-c4ccccc4)c(=O)n3c2cc1C	nt	i	nt	nt
COc1ccc(CSC(=N)N)cc1[N+](=O)[O-]	0.48	i	nt	nt
COc1ccc(-c2nc(CS(=O)(=O)CC(=O)NCc3cccc(OC)c3OC)c(C)o2)cc1	nt	i	nt	nt
COC(=O)C1=CN(Cc2ccc(OC)cc2)C=C(C(=O)OC)C1c1ccsc1	nt	i	nt	nt
CC(C)(C)c1ccc(C(=O)NC(=S)N2CCCCCC2)cc1	8.8*	i	i	268%*	CHO-K1 Tl ctr=-24;KCNQ1 pot spec=37*;KCNQ2 pot confirm=0.7*;Kir21 spec=-21;KCNQ2 W236L pot=4.9%*
COc1ccc(C(C)NC(=O)CC23CC4CC(CC(C4)C2)C3)cc1 (configuration not stated)	5.7*	i	i	i	CHO-K1 Tl ctr=-11;KCNQ1 pot spec=-10;KCNQ2 pot confirm=-3;Kir21 spec=-52;KCNQ2 W236L pot=i
